Hit rate of the full screen: of about 1,100 compounds, about 210 (19%) were called active. The rule behind the calls is not given here. A selection follows. Measured potencies and affinities stand elsewhere.
test: cell viability loss from selected hits – cytotoxicity control for SV40 T antigen inhibitor project, dose response (AID 2102); conditions: Host cell viability cytotoxicity counter-screen; series mostly up to 50 µM; viability: at the top concentration;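 note: cells exposed to compounds for 72 hours; 100% = mean of untreated cell control wells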

Row | Compound | viability | outcome
1 | Cc1nonc1C(=O)N/N=C/c1ccc(O)c(O)c1 | 109% (inactive) | 
2 | CC(=O)NCCc1c[nH]c2ccc(O)cc12 | 108% (inactive) | 
3 | COc1ccccc1N1CSC2=C(C#N)C(c3ccc(SC)cc3)CC(=O)N2C1 (configuration not stated) | 104% (inactive) | 
4 | COc1cc(/C=N/NS(=O)(=O)c2ccc(Br)cc2)ccc1O | 103% (inactive) | 
5 | CC(=O)c1ccc2c(c1)C1C=CCC1C(C(=O)O)N2 (configuration not stated) | 102% (inactive) | 
6 | Nc1cc(C(=O)O)c(N)c2c1C(=O)c1ccccc1C2=O | 94.8% (inactive) | 
7 | C=CCSC1=NC(=O)/C(=C/c2cccs2)S1 | 96% (inactive) | 
8 | CN1CCC/C1=C/C=C1\SC(=S)NC1=O | 108% (inactive) | 
9 | CCCC1=NN2C(=N)/C(=C\c3ccc(SCc4ccco4)o3)C(=O)N=C2S1 | 93.2% (inactive) | 
10 | N=C1/C(=C\c2ccc(SCc3ccco3)o2)C(=O)N=C2SC=NN12 | 102% (inactive) | 
11 | CSC1=NSC2=NC(=O)/C(=C\c3coc4ccccc4c3=O)C(=N)N12 | 90.3% (inactive) | 
12 | CN(C)c1ccc(NC(=O)CN2CCC(N3CCCCC3)CC2)cc1 | 106% (inactive) | 
13 | N#C/C(=C\c1coc2ccc(O)cc2c1=O)C(=O)Nc1nc2ccccc2s1 | 110% (inactive) | 
14 | O=c1c2cc(O)c(O)cc2oc2cc(O)c(C3OC(CO)C(O)C(O)C3O)c(O)c12 (configuration not stated) | 99.3% (inactive) | 
15 | CCOc1cc(NC2CS(=O)(=O)CC2O)c(OCC)cc1NC(=O)c1ccccc1 (configuration not stated) | 81.7% (inactive) | 
16 | CC1(C)CC(=O)C(C=Nc2ccc(O)cc2)=C(O)C1 | 95.6% (inactive) | 
17 | COc1ccc(-n2c(=O)c3c4c(sc3n3c(=S)[nH]nc23)CCC4)cc1 | 81.5% (inactive) | 
18 | O=c1c2c3c(sc2n2c(=S)[nH]nc2n1-c1ccccc1)CCC3 | 88.7% (inactive) | 
19 | COCCCn1c(=O)c2ccccc2n2c(=S)[nH]nc12 | 94.7% (inactive) | 
20 | OCc1ccccc1SSc1ccccc1CO | 82.2% (inactive) | 
21 | O=C(O)CCNc1ccc(NCCC(=O)O)c2c1C(=O)c1ccccc1C2=O | 87.2% (inactive) | 
22 | Oc1ccc(-c2nc3ccccn3c2NCc2ccco2)cc1 | 110% (inactive) | 
23 | Oc1ccc2ccccc2c1C=Nc1ccc(N2CCOCC2)cc1 | 100% (inactive) | 

Row | Compound | viability | outcome
24 | Cc1ccc(-n2nnnc2C(Cl)(Cl)c2nnnn2-c2ccc(C)cc2)cc1 | 93.8% (inactive) | 
25 | c1ccc(-c2ccc3c(c2)NCCN3)cc1 | 109% (inactive) | 
26 | Oc1ccc(/C=N/NC(=S)Nc2cccnc2)cc1 | 109% (inactive) | 
27 | CCCCC1(C)OC(=O)C(=Cc2ccc(-c3ccc(Cl)c(C(=O)O)c3)o2)C(=O)O1 (configuration not stated) | 97.5% (inactive) | 
28 | Nc1nc2ccc(S(=O)(=O)N3CCCCC3)cc2s1 | 82.8% (inactive) | 
29 | O=C(O)c1ccccc1NS(=O)(=O)c1cccc(-n2sc3ccccc3c2=O)c1 | 115% (inactive) | 
30 | O=c1c2ccccc2sn1-c1cc(S(=O)(=O)N2CCOCC2)ccc1N1CCCC1 | 89.4% (inactive) | 
31 | C[C@]12CC[C@@H]3c4cc(O)c(O)cc4CC[C@H]3[C@@H]1CC[C@@H]2O | 86.2% (inactive) | 
32 | O=C(Nc1ccc(O)cc1)c1ccc(NC(=O)C2CCCO2)cc1 (configuration not stated) | 113% (inactive) | 
33 | COc1cc([N+](=O)[O-])ccc1NC(=O)Oc1ccc(NC(C)=O)cc1 | 111% (inactive) | 
34 | O=C1CC(=O)N(Cc2ccco2)C(=O)N1 | 92.7% (inactive) | 
35 | COc1ccc(NCC(O)Cn2cnc3c2c(=O)n(C)c(=O)n3C)cc1 (configuration not stated) | 87.5% (inactive) | 
36 | CCN(CC)c1ccc(NC(=O)COC(=O)c2ccc3ccccc3n2)cc1 | 107% (inactive) | 
37 | COc1cc(/C=c2\sc3n(c2=O)CCCN=3)ccc1O | 113% (inactive) | 
38 | Cc1nn(CC(=O)Nc2ccc(N(C)C)cc2)c(C)c1[N+](=O)[O-] | 90% (inactive) | 
39 | Cc1cc(=O)oc2c(N)c(O)ccc12 | 112% (inactive) | 
40 | Cc1cc(C)c2c(c1)NC(C(=O)O)C1CC=CC21 (configuration not stated) | 101% (inactive) | 
41 | CCOc1cc(/C=N/Nc2ncnc(Cl)c2N)ccc1O | 93.8% (inactive) | 
42 | O=c1cc(-c2ccc(O)c(O)c2)oc2c(C3O[C@H](CO)[C@@H](O)[C@H](O)[C@H]3O)c(O)cc(O)c12 (some centres not stated) | 98.5% (inactive) | 
43 | O=c1cc(-c2ccc(O)c(O)c2)oc2cc(O)c(C3OC(CO)C(O)C(O)C3O)c(O)c12 (configuration not stated) | 97.3% (inactive) | 
44 | COc1cc(/C=N\NC(=O)CNC(=O)c2cccc([N+](=O)[O-])c2)ccc1O | 97.5% (inactive) | 
45 | Nc1ccc(OCCCc2c(N)nc(N)nc2N)cc1 | 110% (inactive) | 
46 | COc1ccccc1NC(=O)Oc1ccc(NC(=O)c2ccco2)cc1 | 101% (inactive) | 

Row | Compound | viability | outcome
47 | Cc1cccc(/C=N/n2c(-c3ccncc3)n[nH]c2=S)c1 | 92.2% (inactive) | 
48 | S=c1[nH]nc(-c2ccc(Cl)cc2)n1/N=C/C=C/c1ccco1 | 93% (inactive) | 
49 | Oc1ccc(-c2cn3ccccc3n2)cc1O | 136% (inactive) | 
50 | C1=Cc2ccccc2Nc2ccccc21 | 109% (inactive) | 
51 | C[C@@H]1O[C@@H](OC2C(O)C(OCCc3ccc(O)c(O)c3)OC(CO)C2OC(=O)/C=C/c2ccc(O)c(O)c2)[C@H](O)[C@H](O)[C@H]1O (some centres not stated) | 99.6% (inactive) | 
52 | CCOc1cc(/C=C2\N=C3CCCCCN3C2=O)ccc1O | 107% (inactive) | 
53 | Cc1nc(N)sc1N=Nc1c(C)n(C)n(-c2ccccc2)c1=O | 103% (inactive) | 
54 | O=Cc1sc(=O)n(Cc2cccc(C(=O)O)c2)c1Cl | 102% (inactive) | 
55 | CN=c1scc(C)n1/N=C/c1ccc(O)cc1O | 83.5% (inactive) | 
56 | CC(C)(C)OC(=O)N/N=C/c1ccc(N2CCOCC2)s1 | 105% (inactive) | 
57 | O=C(O)c1cc(S(=O)(=O)O)cc(Nc2c3ccccc3nc3ccccc23)c1O | 104% (inactive) | 
58 | O=C(CSc1nc2ccccc2c(=O)[nH]1)c1ccc(O)c(O)c1 | 91.3% (inactive) | 
59 | CN(C)c1ccc(NC(=O)CSc2nnc(-c3cnccn3)n2C)cc1 | 103% (inactive) | 
60 | O=C1Nc2ccccc2/C1=N\N=C\c1ccc(O)c(O)c1 | 82.8% (inactive) | 
61 | CN(C)c1ccc(Nc2cc(Cl)ncn2)cc1 | 83.5% (inactive) | 
62 | C/C(CC(=O)Nc1ccc(N(C)C)cc1)=N\NC(=O)c1ccc(Cl)cc1Cl | 96.1% (inactive) | 
63 | O=C(N/N=C/c1ccc(O)c(O)c1)c1cccc(S(=O)(=O)N2CCCC2)c1 | 107% (inactive) | 
64 | COc1ccc(/C=N\NC(=O)c2ccc(=O)[nH]n2)cc1O | 124% (inactive) | 
65 | N=C1/C(=C/c2ccc(Br)o2)C(=O)N=C2SC(CC(=O)N3CCCC3)=NN12 | 93.3% (inactive) | 
66 | CN1CN(C)c2cccc3cccc1c23 | 102% (inactive) | 
67 | CCOc1ccc(S(=O)(=O)Nc2cc(Sc3ncn[nH]3)c3oc(=O)sc3c2)cc1 | 80.8% (inactive) | 
68 | COc1ccc(C2=CC3=C(Br)C(=O)C(C)(OC(=O)c4ccc(Cl)nc4)C(=O)C3=CO2)cc1 (configuration not stated) | 90.3% (inactive) | 
69 | CCOc1ccccc1NC(=S)N1CCN(c2ccc(O)cc2)CC1 | 93.7% (inactive) | 

Row | Compound | viability | outcome
70 | O=C(NC(=S)N1CCN(c2ccc(O)cc2)CC1)c1cccs1 | 105% (inactive) | 
71 | COc1cc(/C=N/NC(=O)CNC(=O)c2ccco2)ccc1O | 124% (inactive) | 
72 | O=C(COc1cccnc1[N+](=O)[O-])c1ccc(Cl)s1 | 134% (inactive) | 
73 | CN(C)c1ccc(NC(=O)c2cccc(N3C(=O)CCC3=O)c2)cc1 | 106% (inactive) | 
74 | O=C(O)[C@H]1CCCC[C@H]1C(=O)Nc1ccc(Nc2ccccc2)cc1 | 107% (inactive) | 
75 | CCOc1ccc(-c2nc(=S)[nH][nH]2)cc1 | 98.2% (inactive) | 
76 | COc1ccc(/C=N/NC(=O)c2cc(O)c(O)c(O)c2)cc1Cn1cc([N+](=O)[O-])cn1 | 92% (inactive) | 
77 | C=CCNC(=S)Nc1ccc(N(C)C)cc1 | 97.9% (inactive) | 
78 | COc1cc(/C=N/NC(=O)c2ccc(Cn3cc([N+](=O)[O-])cn3)o2)cc(Br)c1O | 96.9% (inactive) | 
79 | CCc1cc(C(=O)N/N=C/c2ccc(O)cc2)c2ccccc2n1 | 113% (inactive) | 
80 | COc1cc(/C=N/NC2=NCCCCC2)ccc1O | 107% (inactive) | 
81 | ClC(Cl)(c1nnnn1-c1ccccc1)c1nnnn1-c1ccccc1 | 90.6% (inactive) | 
82 | Oc1ccc(C2CNCCc3c2cc(O)c(O)c3Cl)cc1 (configuration not stated) | 95.4% (inactive) | 
83 | S=c1[nH]nc(-c2n[nH]c3c2CCC3)n1/N=C/C=C/c1ccco1 | 92.4% (inactive) | 
84 | COc1cc(/C=N/NC(=O)CCn2nnc3ccccc32)ccc1O | 98% (inactive) | 
85 | CC(C)C(=O)Nc1ccc(O)c(-c2csc(N)n2)c1 | 104% (inactive) | 
86 | Cc1cc2cc3c(N)[nH]nc3nc2cc1C | 104% (inactive) | 
87 | O=S(=O)(c1ccc(NC(=S)N/N=C/c2ccc(O)c(O)c2)cc1)N1CCOCC1 | 95% (inactive) | 
88 | CN(C)C(=S)Nc1ccc(N2CCOCC2)cc1 | 101% (inactive) | 
89 | Oc1ccc(NC(=S)Nc2ccccc2)cc1 |  | inactive
90 | O=C1/C(=C/C=C/c2ccco2)SC(=S)N1NS(=O)(=O)c1ccccc1 | 110% (inactive) | 
91 | O=C(CN1C(=O)/C(=C/c2ccco2)SC1=S)Nc1ccc(O)c(C(=O)O)c1 | 105% (inactive) | 
92 | CCCCCCNC(=O)N[C@H](C(=O)NCCC[C@H]1CN2C(=NC[C@H]2C)N1CCC(c1ccccc1)c1ccccc1)C(C)O (some centres not stated) | 94.3% (inactive) | 

Row | Compound | viability | outcome
93 | COc1cc(CNc2ccc3c(c2)OCCO3)ccc1OCC(N)=O | 91.7% (inactive) | 
94 | COc1ccc(/C=N/Nc2nc(N3CCCC3)nc(N3CCCC3)n2)cc1O | 113% (inactive) | 
95 | Cc1nn(-c2ccccc2)c2[nH]c(=O)c(CNc3ccc(N4CCOCC4)cc3)cc12 | 88.7% (inactive) | 
96 | COc1cccc(C=Nc2ccc(N3CCOCC3)cc2)c1O | 108% (inactive) | 
97 | Cc1cc(C)nc(SSc2nc(C)cc(C)n2)n1 | 92.6% (inactive) | 
98 | CN1C=CC=C/C1=C(\C#N)c1nc2ccccc2[nH]1 | 129% (inactive) | 
99 | O=Cc1cccn1-c1ccc(O)cc1 | 101% (inactive) | 
100 | Cc1ccc(NC(=O)CN2C(=O)N/C(=C/c3cccn3-c3ccc(C(=O)O)cc3)C2=O)cc1 | 125% (inactive) | 
101 | O=C(O)C1Nc2c(O)cc(Cl)c([N+](=O)[O-])c2C2C=CCC12 (configuration not stated) | 112% (inactive) | 
102 | CN(C)c1ccc(NC(=O)CSc2nc3c(c(=O)[nH]2)CCCC3)cc1 | 89.6% (inactive) | 
103 | O=C1C(=Cc2ccc(Br)o2)C(=O)c2ccccc21 | 107% (inactive) | 
104 | Cc1ccc(C2=NOC(=O)/C2=C\c2ccc(C)o2)cc1 | 95.6% (inactive) | 
105 | O=C1ON=C(c2ccccc2)/C1=C\c1ccco1 | 99.4% (inactive) | 
106 | CC1=NOC(=O)/C1=C\c1ccc(-c2ccc(Cl)c(C(=O)O)c2)o1 | 98.5% (inactive) | 
107 | Nc1nc[nH]c(=O)c1N=Cc1ccccc1 | 104% (inactive) | 
108 | O=C(c1ccco1)N1CCCC(Nc2ccc3c(c2)OCCO3)C1 (configuration not stated) | 88.8% (inactive) | 
109 | c1cncc(CNc2ccc3c(c2)OCO3)c1 | 101% (inactive) | 
110 | O=C(c1ccc2ccccc2c1)N1CCN(c2ccc(O)cc2)CC1 | 92.7% (inactive) | 
111 | N#C/C(=C\c1ccc(O)c(O)c1)C(=O)c1ccc(O)c(O)c1 | 99.4% (inactive) | 
112 | CCOC(=O)c1ccc2c(c1)C1C=CCC1C(C(=O)O)N2 (configuration not stated) | 108% (inactive) | 
